# Compound activity as filed in PubChem.
# GALK inh – inhibits human galactokinase | recombinant GALK, Kinase-Glo ATP luminescence, 1 h | Potency, µM (series often up to 57.5 µM), inactives show at the highest dose activity, negative = inhibition, hits mostly inhibitors | 44,000 tested, under 10 active | AID 1347072;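 note: plate controls were full GALK reaction for no effect and reaction lacking GALK for full effect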
#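 Compounds were pinned into ATP buffer, then GALK-galactose mix was added (final 5 nM enzyme, 35 uM ATP, 100 uM galactose, pH 8.0). After 1 h at room temperature, Kinase-Glo Plus was added and luminescence read.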
# B2AR arrestin ag – beta-arrestin recruitment by human beta2-adrenergic receptor ligands; P07550; HTLA Tango cells, beta-arrestin recruitment, luciferase luminescence, 18 h; Potency, µM (titrated, usually from 46.1 µM), actives largely listed as activators; 44,000 tested, under 10 active; AID 1347077;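 note: potency is the fitted concentration of half-maximal effect; 0% = DMSO and full agonism = EC100 isoproterenol or metaproterenol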
#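 Tango cells expressing recombinant beta2-AR and beta-arrestin were treated with compounds (up to 46 microM titration) in DMEM with 1% FBS for 18 hr at 37 degrees C. Beta-arrestin recruitment drove tTA-dependent luciferase, read by luminescence; curves were fitted and classed.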
# PTAP-TSG101 blk – blocks PTAP binding to human TSG101, validation. 44,000 tested, under 10 active. Fluorescence polarization, FITC-PTAP peptide/Tsg101, 20 min. Potency, µM (top dose mostly 115 µM), actives largely listed as inhibitors. Q99816; note: potency is the fitted concentration of half-maximal effect; 0% is about no effect
# Target sequence (Q99816 whole entry, looked up): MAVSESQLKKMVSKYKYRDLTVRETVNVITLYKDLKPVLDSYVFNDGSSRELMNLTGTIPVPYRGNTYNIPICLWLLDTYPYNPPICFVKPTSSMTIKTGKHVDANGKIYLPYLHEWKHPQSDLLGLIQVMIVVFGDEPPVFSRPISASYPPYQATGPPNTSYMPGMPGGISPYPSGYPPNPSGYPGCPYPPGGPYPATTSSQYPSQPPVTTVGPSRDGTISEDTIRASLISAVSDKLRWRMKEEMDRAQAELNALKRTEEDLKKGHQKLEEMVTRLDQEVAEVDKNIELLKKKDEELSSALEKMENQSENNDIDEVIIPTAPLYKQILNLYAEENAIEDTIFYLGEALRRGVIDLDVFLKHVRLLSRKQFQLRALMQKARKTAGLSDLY
#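 Fluorescence polarization binding of Tsg101 binding domain (10 uM final) to FITC-labeled PTAP-motif peptide (50 nM final) in HEPES pH 7.5/NaCl/Tween 20/EDTA/TCEP buffer; 20 min at r.t. Actives by curve class, <25 µM, efficacy <60% inhibition.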
# DRV1 agonist – agonists of human resolvin D1 receptor DRV1 (GPR32). CHO-K1 GPR32 beta-arrestin PathHunter luminescence, 90 min; zero percent set by DMSO-only wells. O75388. activation, % at 76.9 µM. 48,000 tested, 2.5% active;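 active = activation of at least 60% and not above a set upper limit, about 1 call in 100 departs from these limits; inconclusive = activation of 40% to 60%, or above that upper limit; inactive = activation under 40%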; note: 0% is about no effect
#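 PathHunter enzyme-fragment complementation, CHO-K1 GPR32 stable line; 2,500 cells/well, overnight attach; cpd 90 min 37 °C 5% CO2; detection reagent 1 h RT; chemiluminescence. DMSO = EC0.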
# NTMT1 inh – inhibitors of human N-terminal methyltransferase NTMT1; 59,000 tested, 2.5% active; Potency, µM (series often up to 114 µM), for inactives: at the top dose activity change, negative = inhibition, usual class: inhibitors; NTMT1 MTase-Glo SAH luminescence, purified enzyme;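 note: potency is the fitted concentration of half-maximal effect; plate controls were DMSO vehicle for no effect and no enzyme for full effect; nearly all actives have a fitted effect of over 65% in size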
# Target sequence (Q9BV86 whole entry, looked up): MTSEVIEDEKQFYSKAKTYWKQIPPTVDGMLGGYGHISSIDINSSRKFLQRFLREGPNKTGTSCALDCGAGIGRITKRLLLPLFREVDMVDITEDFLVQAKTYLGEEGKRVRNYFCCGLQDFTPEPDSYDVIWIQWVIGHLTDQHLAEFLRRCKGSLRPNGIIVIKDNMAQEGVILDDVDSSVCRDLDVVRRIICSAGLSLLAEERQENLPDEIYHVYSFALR
# SKOV3 invasion – ovarian cancer metastasis inhibition, 3D TME model. SKOV3ip1-GFP adhesion/invasion on 3D omental model, fluorescence. Potency, µM (titrated, usually from 45.8 µM), for the others: at the highest dose activity change, negative = inhibition, usual class: inhibitors. 46,000 tested, 0.1% active;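 note: potency is the fitted concentration of half-maximal effect; plate controls were DMSO wells for no effect and tomatine positive control wells for full effect; nearly all actives have a fitted effect of over 65% in size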
#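 A 3D layer of primary human omental fibroblasts, mesothelial cells, fibronectin and collagen I, grown 48 hr, received SKOV3ip1-GFP cells in serum-free medium plus compounds at 0.36-46 umol/L. After 2 hr RT and 16 hr 37 C, fixed adherent GFP cells were counted; normalized to DMSO and tomatine.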
# * = called active by the depositor; i = inactive; u = inconclusive; x = not tested or not shown; ! = a repeat was not active; [ ] = dose if it differs, or a comment. An excerpt weighted towards active compounds, which were near 3.8% of everything screened. Unless noted, calls come from the whole dose curve; as a rule, active = well fitted curve in the direction sought with a large enough effect; inconclusive = small, poorly fitted or top-dose-only effect, or another doubt; inactive = no such curve, though single readings can be large; an effect the other way counts as inactive or inconclusive.
SMILES,GALK inh,B2AR arrestin ag,PTAP-TSG101 blk,DRV1 agonist,NTMT1 inh,SKOV3 invasion
CCN(CC)CCn1c(-c2ccccc2)nc2c(NCCO)nc(C)nc21,x,x,x,x,89µM*,x
CC(C)(C)c1ccc(NC(=O)C2CCCN(c3cnccn3)C2)cc1 (stereo unspecified),3%,u,i,1,89µM*,-8%
CCOc1ccc(S(=O)(=O)N2CCC(c3ccncc3)CC2)cc1,-1%,i,i,13,3%,3%
CN1CCc2c(sc3c2C(=O)NC(c2ccc(OC(=O)c4ccc(C(C)(C)C)cc4)cc2)N3)C1 (stereo unspecified),1%,i,i,65*,-6%,-18%
CCOC(=O)N1CCc2c(sc(NCc3sccc3C)c2C(=O)Nc2cc(OC)ccc2OC)C1,1%,i,i,-8,29%,i
CO[C@@]1(NC(=O)CSCC#N)C(=O)N2C(C(=O)O)=C(CSc3nnnn3C)CS[C@@H]21,x,x,x,64*!,14µM*,x
Cc1ccc(-c2nnc3ccccc3c2C(=O)Nc2ccccc2F)cc1,1%,i,i,-12,-7%,-18%
CCc1ccccc1S(=O)(=O)Cc1ccc(C(=O)NCCc2ccc(Cl)cc2)o1,0%,i,i,66*,-16%,2%
Cc1ccc(/C=C/c2onc(C)c2S(=O)(=O)N2CCC(C(=O)N3CCC(N(C)C(C)C)CC3)CC2)cc1,1%,i,i,-27,79µM*,u
CCc1ccc(CNC(=O)CSc2cc(=O)n(CC)c3ccccc23)cc1,9%,i,i,61*,1%,-2%
CCN(CCCNC(=O)c1cc2c(Cl)nc3ccccc3c2s1)Cc1ccccc1,8%,i,i,95*,u,i
O=C1CCCC2=C1C(c1[nH]ncc1Cl)N=C(Nc1nc3c(Cl)cccc3o1)N2 (stereo unspecified),x,x,x,x,-14%,x
Cc1cccc(-c2nc3c(cnn3-c3ccccc3)c(=O)n2-c2ccc(Br)cc2)c1,-1%,i,i,-29,89µM*,-12%
O=C(Cn1c(SCC(=O)Nc2ccc(F)cc2)nc2ccccc21)NCc1ccccc1Cl,-2%,i,i,70*,-2%,-12%
COC(=O)c1ccc(CSc2nc3c([nH]c4ccccc43)c(=O)n2-c2ccc(F)cc2)o1,0%,i,i,4,2%,i
C[C@@H](Oc1cc(-n2cnc3ccc(CN4CCN(C)CC4)cc32)sc1C(N)=O)c1ccccc1C(F)(F)F,x,x,x,x,8.9µM*,1%
COc1cccc(C(=O)N2CCC(c3nc4ccccc4s3)CC2)c1,4%,i,i,95*,28%,2%
CN1CCN(c2ccc(Nc3nc(-c4ccncc4)nc4ccccc34)cc2F)CC1,x,x,x,x,22µM*,x
Cc1nn2c(=O)cc(COC(=O)c3cccc(NC(=O)c4cccs4)c3)nc2s1,3%,i,i,5,5%,-12%
CN1CCN(CCC(=O)N2c3ccccc3Sc3ccc(C(F)(F)F)cc32)CC1,x,x,x,26,u,x
CCOc1ccc(-c2cc(CCCC(=O)NCCc3ccc(OC)c(OC)c3)no2)cc1,1%,i,i,20,u,i
COc1ccc(-n2c(SCC(=O)N3CCCc4ccccc43)nc3c([nH]c4ccccc43)c2=O)cc1,1%,i,i,35,2%,i
CCc1cnc2c(c1SCC(=O)NCc1ccccc1Cl)c(=O)n(C)c(=O)n2C,-4%,i,i,-5,-1%,3%
Cc1ccc(NC(=O)CN2C(=O)COc3ccc(S(=O)(=O)NC4CCCC4)cc32)cc1Cl,-6%,i,i,106*,5%,0%
Cc1c(-c2cccc(NC(=O)Nc3ccc(Cl)cc3)c2)nc2ncccn12,-9%,i,i,u,-1%,-6%
SMILES,GALK inh,B2AR arrestin ag,PTAP-TSG101 blk,DRV1 agonist,NTMT1 inh,SKOV3 invasion
CC(C)(C)c1ccc(S(=O)(=O)c2cnc(SCC(=O)Nc3ccc(F)c(Cl)c3)[nH]c2=O)cc1,20µM*,i,i,-13,25µM*,-8%
Cc1cccc(-c2noc(-c3ccccc3NC(=O)C3CC(=O)N(c4ccccc4C)C3)n2)c1 (stereo unspecified),2%,i,i,-7,-1%,-6%
Cc1ccc(/C=C/c2nc3ccccc3n2S(=O)(=O)c2ccc(Br)cc2)cc1,-1%,i,i,41,u,i
COc1ccc(S(=O)(=O)Nc2ccc3oc4c(c3c2)C(=O)CC(C)(C)C4)cc1,-15%,i,i,64*,4%,i
COC(=O)C1=C(C)NC(C)=C(C(=O)OCCCN2CCC(c3ccccc3)(c3ccccc3)CC2)C1c1cccc([N+](=O)[O-])c1 (stereo unspecified),x,x,x,105*,8%[57.5 µM],-11%
COc1cc(O)c2c(c1)C1=CC(O)C(O)CC1(C)OC2=O (stereo unspecified),x,x,x,x,4%[57.5 µM],x
Cc1ccc(NC(=O)Nc2ccc3nc(N4CCN(C)CC4)cc(C)c3c2)cc1C,2%,i,i,u,89µM*,u
Cc1ccc(-c2nc(-c3cc4cccc(OCc5cccc(F)c5)c4oc3=O)no2)cc1,5%,i,i,82*,-11%,i
COc1ccc(Nc2c(-c3ccc(Cl)cc3)nc3cnccn23)cc1OC,u,i,i,97*,-1%,10%
CCCc1nn2c(=O)cc(COC(=O)c3cccc(NC(=O)COc4ccccc4C)c3)nc2s1,4%,i,i,0,4%,i
CCOC(=O)c1ccc(NC(=O)c2ccc(-c3cccc(Cl)c3C)o2)cc1,0%,i,i,-7,-12%,i
O=C(NC1CCCc2c1cnn2-c1ccc(F)cc1F)c1ccccc1 (stereo unspecified),x,x,x,x,79µM*!,x
COc1ccc(C(=O)NCC(c2cccnc2)N2CCc3ccccc32)cc1 (stereo unspecified),u,i,i,-26,2%,10%
C=CCc1ccccc1OCCSc1nc(-c2cccs2)nc2cc(=O)[nH]n12,-4%,i,i,86*,x,i
CCN(CC)Cc1ccc2cc(COC(=O)Nc3ccc(C(=O)NO)cc3)ccc2c1,x,x,x,x,-14%,-4%
CN(C1CCCCC1)S(=O)(=O)c1ccc(C(=O)Nc2sc3c(c2C(N)=O)CC(C)(C)NC3(C)C)cc1,2%,i,i,118*,-1%,i
CNc1ncc2cc(-c3cc(NC(=O)NCCC(C)(C)C)c(F)cc3C)c(C)nc2n1,x,x,x,x,4%,x
CN1CCCN=C1/C=C/c1cccs1,x,x,x,-2,50µM*!,x
COc1ccccc1NC(=O)c1cc2ccc3cccnc3c2[nH]1,0%,i,i,93*,-10%,0%
COc1ccc(Cn2ccc3nc(C)c(C(=O)NCc4ccc(C)cc4)cc3c2=O)cc1,2%,i,i,41,-5%,-2%
